The sample as a whole holds a higher share of hits than the screen did.
SARS PLpro yeast – inhibitors of SARS-CoV papain-like protease in yeast; S. cerevisiae expressing SARS-CoV PLpro, growth rescue; Potency, µM (highest dose often 32.9 µM), for the others: top-dose activity, positive = growth rescue, hits mostly activators; 330,000 tested, 0.19% active; AID 485353; further: potency means the concentration at half of the fitted maximal effect; 0% is about no effect; nearly all actives have a fitted effect of over 55% in size
Shiga inhibitor – blocks Shiga toxin action in Vero cells; Vero cells, Shiga toxin protein synthesis inhibition reporter; inhibition, % at 38.7 µM; 290,000 tested, 9.2% active; AID 2315; in the data active means inhibition mostly above about 28%, no sharp cut-off; inactive means mostly below about 43%; further: 0% is about no effect
NS1 inh – blocks influenza NS1 protein function. Potency, µM (highest dose often 46.1 µM), without a hit: at the highest dose activity, positive = more growth. 270,000 tested, 0.4% active; further: potency means the concentration at half of the fitted maximal effect; actives are rising curves; nearly all actives have a fitted effect of over 50% in size
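Growth recovery, yeast-based: influenza A NS1 expressed in S. cerevisiae causes slow growth, and suppressors are detected by OD600. The parent strain without NS1 is used as positive control.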
Cycloheximide cs – affects cycloheximide protein synthesis inhibition readout, counter-screen; cell reporter, cycloheximide protein synthesis inhibition counterscreen; max response, %; 300,000 tested, 12% active; AID 2314; in the data active means max response mostly above about 13%, no sharp cut-off; inactive means mostly below about 14%; further: read at 38.3 µM for the half of the compounds with a filed dose; 0% is about no effect
TbPYK inhibitor – T. brucei pyruvate kinase inhibition; Potency, µM (highest dose often 76.8 µM), for inactives: at the highest dose activity, negative = inhibition, actives largely listed as inhibitors; TbPYK enzyme, Kinase-Glo Plus ATP luminescence, 45 min; Q57TT1; 410,000 tested, 0.12% active; active means well fitted curve in the direction sought with a large enough effect; inconclusive means small, poorly fitted or top-dose-only effect, or another doubt; inactive means no such curve, though single readings can be large; an effect the other way counts as inactive or inconclusive; further: potency means the concentration at half of the fitted maximal effect; on the % scale 0 is the no-effect control and ±100 the full control effect; nearly all actives have a fitted effect of over 50% in size
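ADP (130 uM final) triggers the TbPYK reaction after compound addition; incubation is 45 min at room temperature. Kinase-Glo Plus is then added and luminescence imaged. Normalized data are fitted to concentration-effect curves.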
LmPK inh – LmPK (Leishmania mexicana) enzyme inhibition. purified LmPK, Kinase-Glo ATP luminescence, 1 h. Potency, µM (doses to about 57.5 µM), for inactives: top-dose activity change, negative = inhibition, most hits filed as inhibitors. 290,000 tested, 0.37% active. Q27686; active means well fitted curve in the direction sought with a large enough effect; inconclusive means small, poorly fitted or top-dose-only effect, or another doubt; inactive means no such curve, though single readings can be large; an effect the other way counts as inactive or inconclusive; further: potency means the concentration at half of the fitted maximal effect; on the % scale 0 is the no-effect control and ±100 the full control effect
Target sequence (Q27686 whole entry, looked up): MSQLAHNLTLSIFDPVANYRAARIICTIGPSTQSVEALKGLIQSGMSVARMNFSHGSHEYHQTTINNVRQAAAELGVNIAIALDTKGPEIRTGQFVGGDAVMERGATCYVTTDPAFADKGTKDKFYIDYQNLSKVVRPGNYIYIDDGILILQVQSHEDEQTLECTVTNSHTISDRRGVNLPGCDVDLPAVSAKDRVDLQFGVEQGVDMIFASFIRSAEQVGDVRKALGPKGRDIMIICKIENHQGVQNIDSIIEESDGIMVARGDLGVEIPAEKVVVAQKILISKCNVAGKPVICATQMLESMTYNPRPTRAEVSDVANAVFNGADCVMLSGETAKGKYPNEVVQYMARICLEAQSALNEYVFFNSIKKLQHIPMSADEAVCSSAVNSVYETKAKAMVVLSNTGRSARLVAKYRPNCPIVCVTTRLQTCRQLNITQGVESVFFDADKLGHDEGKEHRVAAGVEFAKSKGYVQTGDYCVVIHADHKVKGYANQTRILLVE
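qHTS format; LmPK 0.1 nM; substrates PEP 0.5 mM and ADP 0.1 mM. One-hour room-temperature incubation, then coupled luciferase luminescence; 0.5 nM enzyme wells mark activation.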
Numbers without * were called inactive; u = inconclusive; x = not tested or not shown; [ ] = remark or other dose. Unless noted, the call rests on the fitted dose curve.

SMILES	SARS PLpro yeast	Shiga inhibitor	NS1 inh	Cycloheximide cs	TbPYK inhibitor	LmPK inh
CC(C)CCC(CC(C)O)c1n[nH]c(=S)n1-c1ccccc1 (configuration not stated)	0%	-9	-4%	9	4.5µM*	10µM*
COc1cccc(NC(=O)Nc2nc(-c3ccc(OC)c(OC)c3)cs2)c1	-4%	67*	-17%	22*	3%	9%
Cc1ccc(-c2cc(C(=O)N3CCOCC3)no2)cc1	0%	29	-1%	12	-4%	-26%
COc1ccc(Cl)cc1NC(=O)c1cc(C)nn1-c1ccccc1	x	x	x	x	4%	x
CCOc1ccc(Nc2nc(N)nc(CN3CCN(c4ccccc4F)CC3)n2)cc1	-1%	-4	x	-1	0%	3%
COC(=O)[C@H](CC(C)C)NC(=O)Nc1ccc2c(c1)OCCO2	-7%	93*	-6%	33*	3%	-2%
CC(C)(C)c1ccc(-n2ncc3c2CCCC3NC(=O)c2ccco2)cc1 (configuration not stated)	x	x	x	x	0%	x
Cc1ccc(/C=N/NC(=O)Cc2ccc(O)cc2)s1	1%	26	-4%	27*	0%	0%
Cc1ccc(NC(=O)Cn2c(=O)c(C(F)(F)F)nc3ccccc32)cc1C	x	x	x	x	-5%	x
CC1CC(C)CN(C(=O)CSCC(=O)Nc2nc(-c3cccs3)cs2)C1 (configuration not stated)	2%	41	-47%	2	-6%	0%
C=CS(=O)(=O)c1sc(Cl)c(N2CCOCC2)c1[N+](=O)[O-]	-6%	21	-77%	16*	-6%	-2%
O=C(O)c1ccc2c(c1)C(=O)N([C@@H](C(=O)O)C(c1ccccc1)c1ccccc1)C2=O	-2%	-2	x	-6	x	x
Cc1cccc(N(CC(N)=O)C2SC(=O)N(Cc3cccc(C(=O)O)c3)C2=O)c1 (configuration not stated)	x	x	x	x	3%	x
Cc1ccc(CNC(=O)c2cccc(NC(=O)N3CCSc4ncccc43)c2)cc1	x	x	x	x	3%	x
O=C(Nc1ccc(Cn2ccnc2)cc1)c1cccc(C(F)(F)F)c1	14%	-7	-1%	3	-1%	3%
O=C(Nc1ccccc1)n1ccc(-c2ccc(-n3ccnc3)cc2)n1	-4%	40*	x	43*	x	3%
COc1ccc(N/C=C/C(=O)C(C)(C)C)cc1	-1%	93*	4%	31*	-2%	-1%
NNC(=O)c1cc2c(N3CCC(Cc4ccccc4)CC3)ncnc2s1	-1%	-8	x	-6	-4%	2%
COc1ccc(NC(=O)/C=C/c2cccc(F)c2)cn1	-10%	72*	-16%	43*	3%	-1%
COc1ccccc1OCC(=O)Nc1nnc(-c2ccco2)s1	11%	35	-101%	47*	-5%	3%
CCc1ccc(NC(=S)N2CCN(C)CC2)cc1	-6%	61	0%	25*	-3%	0%
C=CCOC(=O)c1c(C)nc2cc3c(cc2c1C)OCO3	5%	69*	4%	29*	-4%	-2%
COc1ccc(NC(=O)c2coc3ccccc23)cc1OC	3%	71*	-45%	20*	-12%	0%
Cc1ccc(Cn2c(CN3CCC(C(=O)NCC(C)c4ccccc4)CC3)cc3ccccc32)cc1 (configuration not stated)	x	x	x	x	2%	x
Cc1cc(C(=O)NN=C2CCCCCC2)c(C)o1	-1%	52*	-50%	25*	6%	1%
SMILES	SARS PLpro yeast	Shiga inhibitor	NS1 inh	Cycloheximide cs	TbPYK inhibitor	LmPK inh
COc1ccc(S(=O)(=O)N2CCN(C(=O)c3sccc3-c3ccccc3)CC2)cc1	-7%	x	x	x	5%	x
COc1ccccc1NC(=O)COc1ccc2ccccc2c1	-8%	45	-32%	19	1%	4%
Cc1ccc(OCCNC(=O)[C@H]2O[C@@H](n3ccc(N)nc3=O)[C@H](O)[C@@H]2O)cc1C	x	x	x	x	1%	x
C/C(N)=C(/C#N)C(=O)CSc1ccccc1F	1%	94*	5%	34*	-8%	-1%
CC(/C=C/C=C/c1ccccc1)=N/NC(=O)CNc1ccc(C)cc1	2%	32	1%	35*	3%	3%
Cc1nc(C(=O)NC2CC2)sc1C1(C)CC(c2ccccc2)=NO1 (configuration not stated)	1%	20	-45%	18*	4%	-18%
COc1ccc(-c2ccccc2)cc1NCc1ccccc1C	-2%	46	-6%	44*	-4%	-4%
CCCc1cc(C(=O)Nc2ccccc2C(=O)OC)no1	-2%	12	-16%	-3	-8%	-6%
Cc1ccccc1NC(=O)c1ccccn1	0%	57*	-2%	29*	-5%	-8%
O=C(Nc1ccccc1Cl)O/N=C/c1ccncc1	x	x	x	x	3%	x
CCC(C)Cn1cnc2c(SCc3ccccn3)nc(N)nc21 (configuration not stated)	x	x	x	x	0%	x
COc1ccc(/C=N/NC(=O)c2ccc(CN3c4cccc5cccc(c45)S3(=O)=O)cc2)cc1	3%	10	u	1	-1%	-1%
O=C(CNC(=O)c1cccc(F)c1)N/N=C/C=C/c1ccccc1	3%	34	x	5	-18%	4%
CS(=O)(=O)c1ccc(C(=O)OCC(=O)Nc2cccnc2Cl)cc1[N+](=O)[O-]	10%	x	x	x	4%	x
Fc1cc(F)cc(Nc2nc(Cl)nc(NC3CCCC3)n2)c1	0%	x	x	x	0%	x
COc1cc(/C=C/C(=O)OCC(=O)Nc2ccc([N+](=O)[O-])cc2)ccc1O	-1%	3	5%	-2	-4%	4%
O=C(Nc1cccc(-c2cccc(Cl)c2)c1)C1CCN(Cc2nccs2)CC1	x	x	x	x	3%	x
Oc1cccc(-c2nc3ccc4ccccc4c3c3c2CCC3)c1	-44%	127*	-147%	59*	1%	7%
O=C(COc1ccc(Br)cc1)NCc1ccccn1	-2%	9	-3%	-3	4%	-12%
COCCNC(=S)Nc1cc(OC)c(NC(=O)c2ccco2)cc1OC	-2%	27	2%	22*	-3%	5%
COc1cccc(CNC(=O)c2ccc(NC(=O)C3CCCO3)cc2)c1 (configuration not stated)	-2%	-5	-3%	1	-9%	0%
CCOc1ccc(CNC(=O)CN2N=C(c3ccccc3)CCC2=O)cc1OC	x	x	x	x	3%	x
O=[N+]([O-])c1cccc(-c2nc(-c3ccccc3)no2)c1	1%	49*	-2%	16	-1%	-8%
C/C(=N/NC(=O)CNC(=O)c1ccccn1)c1ccccc1	4%	10	3%	10	-7%	-1%
N=c1nc(N)nc(N)n1-c1ccc(S(N)(=O)=O)cc1	x	x	2%	x	x	x

Screening results from PubChem BioAssay.
